Data as given in PubChem BioAssay (NCI).
Where “and” joins values, the source holds several entries; their conditions need not be identical. Equal entries are not always repeated. About 79,000 compounds went through this panel and 15% of them were active in at least one assay; those are over-represented in the sample as a whole. Cut-off read from the data, not from the text of the source: active = growth inhibition above about 70%; inactive = the rest. Where a SMILES comes first, the peptide text is derived from it. The star is where a group is joined. Boc = CC(C)(C)OC(=O)*

Key:
[1] = NCI Yeast Anticancer Drug Screen. Data for the rad50 strain (AID 155);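 note: 0% = growth of vehicle-only cultures of the same strain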; conditions: S. cerevisiae rad50 strain growth inhibition, active compounds read high; at 50.0 µM unless noted
Outline: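 Cells are treated with compound, grown, and their growth is then scored against vehicle-only cultures of the same repair-deficient yeast strain.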

[2] = NCI Yeast Anticancer Drug Screen. Data for the mec2-1 strain (AID 157); conditions: S. cerevisiae mec2-1 strain, active compounds read high; at 50.0 µM unless noted
Outline: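 Cells of the genetically defined mec2-1 yeast strain are incubated with test compound. Inhibition of growth is calculated against vehicle-treated controls.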

[3] = NCI Yeast Anticancer Drug Screen. Data for the sgs1 mgt1 strain (AID 161);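 note: 0% = growth of cultures given vehicle only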; conditions: S. cerevisiae sgs1 mgt1 strain, active compounds read high; at 50.0 µM unless noted
Outline: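 Inhibition of yeast growth, normalised to vehicle-treated controls, is reported for a strain bearing genetic alterations in DNA damage repair.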

[4] = NCI Yeast Anticancer Drug Screen. Data for the cln2 rad14 strain (AID 165);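 note: 0% = growth equal to vehicle treated cultures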; conditions: S. cerevisiae cln2 rad14 strain, active compounds read high; at 50.0 µM unless noted
Outline: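 The screen exposed genetically defined yeast (cln2 rad14) to test compounds and scored growth inhibition relative to vehicle-treated controls.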

[5] = NCI Yeast Anticancer Drug Screen. Data for the bub3 strain (AID 167); conditions: S. cerevisiae bub3 mutant strain, active compounds read high; at 50.0 µM unless noted
Outline: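 Part of a panel of yeast mutants defective in DNA damage repair or cell cycle regulation. Each strain is grown with compound, and inhibition is calculated relative to solvent-treated cultures.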

[6] = NCI Yeast Anticancer Drug Screen. Data for the mlh1 rad18 strain (AID 175); conditions: S. cerevisiae mlh1 rad18 strain growth inhibition, active compounds read high; at 50.0 µM unless noted
Outline: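 Compound-treated yeast growth, normalised to vehicle controls. Strain bears defined DNA repair mutations.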

Measured: growth inhibition

COc1c(OC(C)=O)ccc(/C=C2\N=C(C)OC2=O)c1[N+](=O)[O-]
inactive: [1] -8.3% | [2] -4.75% | [3] 5.25% | [4] 16.5% | [5] 11.1% | [6] 9.2%

CCOC(=O)c1ccc(N=Cc2ccc(N(CCC#N)CCC#N)cc2)cc1
inactive: [1] 9.35% | [2] 1.65% | [3] -7.25% | [4] 3.7% | [5] -1.5% | [6] -7.45%

COC(=O)CCSCc1ccccc1
inactive: [1] 2.65% | [2] 2.55% | [3] -1.6% | [4] -10% | [5] 4.8% | [6] 3.55%

CCCC(=O)CC(=O)Nc1ccccc1
inactive: [1] 2.9% | [2] -6.3% | [3] -14.9% | [4] -23.9% | [5] -17.6% | [6] 11.2%

CCCCC(C#N)C(=O)NC(N)=O (stereo unspecified)
inactive: [1] -7% | [2] 3.2% | [3] -8.05% | [4] 0.4% | [5] 4.85% | [6] -7.25%

CC(N)C(=O)NO (stereo unspecified)
inactive: [1] -20.4% | [2] -24.6% | [3] -16.2% | [4] -40.6% | [5] 4.85% | [6] -36%

c1cc2c(cc1C1=NNC(c3ccc4c(c3)OCO4)=NN1)OCO2
inactive: [1] -13.3% | [2] 10.2% | [3] -7.45% | [4] 1.4% | [5] -4.95% | [6] -3.05%

CC(C)=CC(=O)O
inactive: [1] 3.2% | [2] -3.3% | [3] -9.3% | [4] 20.3% | [5] 2.1% | [6] 7.9%

NNC(=O)Cc1cccnc1
inactive: [1] -3.6% | [2] -0.75% | [3] -26.1% | [4] -8% | [5] -33% | [6] 9.55%

CN(C(=O)Cc1ccccc1)n1cn[n+](CC(=O)OC(C)(C)C)c1
inactive: [1] -3.65% | [2] -13.6% | [3] -12.4% | [4] -8.35% | [5] -24.6% | [6] -23.6%

NC(=O)CC(NC(=O)CCl)C(=O)O (stereo unspecified)
inactive: [1] -12.3% and -15% | [2] -24.8% and -8.15% | [3] 2.1% | [4] 12.4% | [5] -0.35% | [6] -22.4% and -16.1%

CC(C)c1ccccc1O
inactive: [1] 34.9% | [2] 30.7% | [3] 9.95% | [4] 8.8% | [5] 0.45% | [6] 22.4%

COC1/C=C/OC2(C)Oc3c(C)c(O)c4c(O)c(c(C5SCCS5)c(O)c4c3C2=O)NC(=O)C(C)=C/C=C\C(C)C(O)C(C)C2OC(C)(C)OC(C1C)C2C (stereo unspecified)
inactive: [1] 2.15% | [2] 33% | [3] 22.8% | [4] 15.6% | [5] 14.4% | [6] 38%

CC(=O)Nc1ccc2ccccc2c1[N+](=O)[O-]
inactive: [1] -11.1% | [2] -14.4% | [3] -17.4% | [4] -64.5% | [5] -35.8% | [6] 15.7%

CCN(CC)c1ccc2c(c1)C(=O)c1ccccc1-2
inactive: [1] -6.7% | [2] 27.6% | [3] 14.2% | [4] 15.8% | [5] 38.8% | [6] 30.6%

COC(=O)C(C)(N=Cc1ccccc1)c1ccccc1 (stereo unspecified)
inactive: [1] -34.2% | [2] -30.9% | [3] 6.7% | [4] 17.4% | [5] -9.75% | [6] 0.6%

CCCCCCCCC(=O)NCO
inactive: [1] -17.8% | [2] -10.9% | [3] -21.4% | [4] -3.4% | [5] -25.6% | [6] -24.1%

O=C(O)CCNc1ccc(Cl)cc1[N+](=O)[O-]
inactive: [1] 25.8% | [2] 26.8% | [3] 30.4% | [4] 16.1% | [5] 34.9% | [6] 25.8%

CC1(O)C2CC3CC(C2)CC1C3 (stereo unspecified)
inactive: [1] -1.1% | [2] -3.1% | [3] -13.3% | [4] -59% | [5] 13.2% | [6] 10.3%

NC(=O)CCCCCCCCC(N)=O
inactive: [1] 10.7% | [2] 4.95% | [3] 9.65% | [4] -4.75% | [5] -1.4% | [6] 31.1%

O=c1[nH]c(=O)n(C2OC(CO)C(O)C2Br)cc1Br (stereo unspecified)
inactive: [1] -2.25% | [2] -3.3% | [3] -6.8% | [4] -7.6% | [5] 0.65% | [6] 23.9%

CCN(CC)C/C(C)=C(/c1ccccc1)c1ccccc1S(N)(=O)=O
inactive: [1] 5.8% | [2] 4.15% | [3] -1.5% | [4] -30.6% | [5] 1.15% | [6] 9.65%

COc1ccc(/C=N/N2CN(C(C)C(=O)O)B(NCCC(C)C)N=C2N)cc1OC (stereo unspecified)
inactive: [1] -0.5% | [2] -10.3% | [3] 20.9% | [4] 6.3% | [5] 29.2% | [6] -4.1%

Cc1ccc(S(=O)(=O)n2cc(C#N)c(C#N)c2)cc1
inactive: [1] -10.8% | [2] 2.25% | [3] 10.8% | [4] -28.6% | [5] 16.3% | [6] 7.15%

CCC1([N+](C)(C)C)CSC1C (stereo unspecified)
inactive: [1] 5.15% | [2] 2.9% | [3] 4.35% | [4] -26.6% | [5] -8.65% | [6] -0.95%

CC(=O)NC1=NC(=O)/C(=C/c2ccc3c(c2)OCO3)N1C
inactive: [1] 4.7% | [2] 2.85% | [3] -3.3% | [4] 3% | [5] 5.5% | [6] 10.9%

COc1ccc(CCNC(=O)CCN2C(=O)CCC2=O)cc1OC
inactive: [1] 8.7% | [2] -12.8% | [3] 1.55% | [4] -3.25% | [5] -14.8% | [6] -2.9%

CN(C)c1ccc(N)c(N)c1
inactive: [1] -13.5% | [2] -34.8% | [3] -4.45% | [4] 12.1% | [5] 5.95% | [6] -12.9%

CSC(=S)N/N=C(\C)c1cccs1
inactive: [1] 7.05% | [2] 1.85% | [3] 4.75% | [4] -50.9% | [5] -47.5% | [6] 10.8%

COc1ccc(-c2cccc(C(=O)O)c2C(=O)O)cc1OC
inactive: [1] 6.1% | [2] 20.8% | [3] 0.4% | [4] -17.2% | [5] -7.4% | [6] -10.1%

Cc1ccc(Nc2nc(N)nc3c2ncn3C2OC(CO)C(O)C2O)cc1 (stereo unspecified)
inactive: [1] 25.8% | [2] 2.6% | [3] 7.85% | [4] -3.75% | [5] 18.6% | [6] 7.35%

OC1(C#CC#CC2(O)CCCCC2)CCCCC1
inactive: [1] 12.9% | [2] 15.7% | [3] 0.2% | [4] 10.1% | [5] 3.4% | [6] 4.2%

CCOC(=O)c1c(-c2ccc([N+](=O)[O-])cc2)cn(-c2ccc(OC)cc2)c1C
inactive: [1] 13.2% | [2] 7.1% | [3] 12.4% | [4] 4.35% | [5] -0.65% | [6] 1%

Cc1ccc(S(=O)(=O)OCCOCCOS(=O)(=O)c2ccc(C)cc2)cc1
inactive: [1] 30.8% | [2] -0.4% | [3] 2.25% | [4] 4% | [5] 18.9% | [6] 17.8%

OCC(O)COc1ccc(F)cc1 (stereo unspecified)
inactive: [1] 19.7% | [2] -16.2% | [3] -0.15% | [4] 4.55% | [5] -6.25% | [6] -12.1%

O=C(NC(CO)Cc1ccccc1)OCc1ccccc1 (stereo unspecified)
inactive: [1] -4.15% | [2] -5.25% | [3] 0% | [4] 5.45% | [5] 8.1% | [6] -7.65%

COC(=O)C(Cc1c[nH]c2ccccc12)NC(=O)C(Cc1c[nH]c2ccccc12)NC(=O)C(Cc1c[nH]c2ccccc12)NC(=O)C(Cc1c[nH]c2ccccc12)NC(=O)C(Cc1c[nH]c2ccccc12)NC(=O)C(Cc1c[nH]c2ccccc12)NC(=O)OC(C)(C)C (stereo unspecified) (Boc-WWWWWW-OMe; configuration not given here)
inactive: [1] -6.8% | [2] -12.7% | [3] -18.4% | [4] 7.25% | [5] 8.25% | [6] 16.4%

C[N+]1(C)N=C([O-])N(c2ccccc2Cl)C1=O
inactive: [1] 21.4% | [2] -27.4% | [3] -6.6% | [4] -37.5% | [5] 1.15% | [6] 18.1%

C=CCCC(=O)CC(=O)OCc1ccccc1
inactive: [1] -7.2% | [2] -31% | [3] -1.15% | [4] 8.05% | [5] -37% | [6] 16.1%

COc1cc(OC)c2c(c1)OC(c1cccnc1)C(c1ccccc1)C2=O (stereo unspecified)
inactive: [1] -5.2% | [2] -57.9% | [3] -5% | [4] -27.7% | [5] 12.5% | [6] 3.9%

O=C(c1ccccc1)c1cccc(C(=O)c2ccccc2)c1
inactive: [1] -2.1% | [2] -11.3% | [3] -12.9% | [4] 4.65% | [5] 7.35% | [6] -16.6%
